From PubChem
TRPV1 PAM – potentiators of human vanilloid receptor 1 (TRPV1); TRPV1-expressing cells, Fluo-8 calcium influx, capsaicin EC20 potentiation; potentiation, % at 8.33 µM; hit rate 0.02% among 320,000; in the data active means potentiation above about 80%; inconclusive means between about 30% and that limit; further: 0% is about no effect
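Fluo-8 calcium influx in TRPV1-expressing cells, kinetic read (ex 480/em 520 nm). Compound added and read 3 min for agonist activity, followed by capsaicin at EC20 final and 2 min further read for enhancement.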
TRPV1 agonist – human TRPV1 agonism. activation, % at 8.33 µM. TRPV1-expressing cells, Fluo-8 calcium influx, agonist mode. hit rate 0.19% among 320,000. Q8NER1; in the data active means activation above about 80%; inconclusive means between about 30% and that limit; further: 0% is about no effect
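Fluo-8 calcium influx in TRPV1-expressing cells, kinetic read (ex 480/em 520 nm). Compound added and read 3 min for agonist activity, followed by capsaicin at EC20 final and 2 min further read for enhancement.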
RORg inh – inhibitors of mouse ROR gamma transcriptional activity; hit rate 5.4% among 310,000; AID 2551; P51450; Drosophila S2 Gal4-RORgamma UAS-luciferase reporter, 20 h; Potency, µM (series often up to 53.6 µM), for inactives: top-dose activity change, negative = inhibition, most hits filed as inhibitors; further: potency means the concentration at half of the fitted maximal effect; on the % scale 0 is the no-effect control and ±100 the full control effect; nearly all actives have a fitted effect of over 60% in size
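Compounds are pin-transferred onto Drosophila Schneider cells expressing a copper-inducible Gal4–ROR gamma transactivation domain fusion. After 1 hr, copper sulfate is added to 700 uM final; luciferase is read 20 hr later.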
VP16 counter – inhibits Gal4-VP16 luciferase reporter, ROR gamma counter-screen; Drosophila S2 Gal4-VP16 UAS-luciferase, luminescence, 20 h; Potency, µM (titrated, usually from 53.6 µM), without a hit: top-dose activity, negative = inhibition, hits mostly inhibitors; hit rate 3.5% among 310,000; AID 2546;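 further: Gal4-VP16 expression switched on by copper sulfate through the metallothionein promoter; potency means the concentration at half of the fitted maximal effect; on the % scale 0 is the no-effect control and ±100 the full control effect; nearly all actives have a fitted effect of over 50% in size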
uPA surface inh – cell surface uPA generation inhibition; cell surface uPA generation assay, qHTS; Potency, µM (top dose mostly 38.3 µM), without a hit: top-dose activity change, negative = inhibition, hits mostly inhibitors; hit rate 0.31% among 330,000; active means well fitted inhibition curve with a large enough effect; inconclusive means small, poorly fitted or top-dose-only effect; inactive means no such curve, though single readings can be large or run the other way; tested in mouse RAW 264.7 cells; further: potency means the concentration at half of the fitted maximal effect; on the % scale 0 is the no-effect control and ±100 the full control effect; nearly all actives have a fitted effect of over 55% in size
Active calls of the source: *. Rows were chosen to be rich in hits. Some 5.8% of all compounds tested hit in one or more screens of this group. Unless noted, the call rests on the fitted dose curve; in most records, active means well fitted curve in the direction sought with a large enough effect; inconclusive means small, poorly fitted or top-dose-only effect, or another doubt; inactive means no such curve, though single readings can be large; an effect the other way counts as inactive or inconclusive.

For Cc1ccc(NC(=O)c2cc(C)n(-c3ccccc3)c2C)cc1 the results were TRPV1 PAM -1, TRPV1 agonist inconclusive, RORg inh 4.5µM*, VP16 counter 6.3µM* and uPA surface inh -20%.
For CCN(CC)CCn1c2ccccc2c2nc3ccc([N+](=O)[O-])cc3cc21 the results were TRPV1 PAM -3, TRPV1 agonist 1, RORg inh -11%, VP16 counter -18% and uPA surface inh -9%.
`COc1ccc(OCC(=O)NNc2c3ccccc3nc3ccccc23)cc1` gave TRPV1 PAM 17, TRPV1 agonist 3, RORg inh 0.35µM*, VP16 counter 7.1µM* and uPA surface inh -8%.
Screening O=C(NNC(=O)c1ccccc1Cl)c1cccs1 returned TRPV1 PAM 11, TRPV1 agonist 2, RORg inh -38%, VP16 counter inconclusive and uPA surface inh 6%.
Screening Cc1ccc(NC(=O)c2sc3ccccc3c2Cl)nc1 returned TRPV1 PAM -5, TRPV1 agonist 6, RORg inh inconclusive, VP16 counter inconclusive and uPA surface inh -7%.
For Cc1cccc(OCCNC(=S)NC(=O)c2cncc(Br)c2)c1 the results were TRPV1 PAM 1, TRPV1 agonist 26, RORg inh 5µM*, VP16 counter 6.3µM* and uPA surface inh 6%.
For CS/C(N)=C(C#N)/C(C#N)=C(\N)SC the results were RORg inh 15% and VP16 counter 2%.
Screening Cc1ccc(C2(c3noc(CN(C)Cc4ccccn4)n3)CCCC2)cc1 returned TRPV1 PAM -4, TRPV1 agonist 30, RORg inh 16µM*, VP16 counter -1% and uPA surface inh 8%.
Screening O=S(=O)(c1ccc(Br)cc1)N1CCN(c2cc(-c3ccccc3)nc3ncnn23)CC1 returned TRPV1 PAM 2, TRPV1 agonist -3, RORg inh 2% and VP16 counter -3%.
Screening Cc1ccc(C(=O)Nc2nnc(-c3ccncc3)o2)cc1 returned TRPV1 PAM -2, TRPV1 agonist -6, RORg inh 0%, VP16 counter 5% and uPA surface inh -1%.
For C=CCNC(=S)N/N=C/c1ccc(-c2ccc(OC)cc2)o1 the results were TRPV1 PAM -5, TRPV1 agonist 0, RORg inh 0.56µM* and VP16 counter 1.8µM*.
Cc1nc([N+](=O)[O-])c(Sc2nc3ccc([N+](=O)[O-])cc3[nH]2)n1Cc1ccccc1 was read as TRPV1 PAM 5, TRPV1 agonist 9, RORg inh 16µM*, VP16 counter inconclusive and uPA surface inh 0%.
Screening COCCNC(=O)/C(C#N)=C/c1cccc(/C=C(\C#N)C(=O)NCCOC)c1 returned TRPV1 PAM -4, TRPV1 agonist 4, RORg inh 13µM*, VP16 counter 11µM* and uPA surface inh -17%.
CN(C)c1cc[n+](CC(=O)c2ccc(-c3ccccc3)cc2)cc1 was read as TRPV1 PAM 8, TRPV1 agonist -3, RORg inh -3%, VP16 counter inconclusive and uPA surface inh 7.1µM*.
Screening Clc1ccc(C2=CC(c3ccco3)n3ncnc3N2)cc1 (stereo unspecified) returned TRPV1 PAM -20, TRPV1 agonist 29, RORg inh inconclusive, VP16 counter -18% and uPA surface inh -5%.
Screening Cc1ccc(N2C(=O)C3N=NN(CC(=O)N4N=C(c5ccccc5)CC4c4ccccc4)C3C2=O)cc1 (stereo unspecified) returned TRPV1 PAM 84*, TRPV1 agonist -18, RORg inh 9%, VP16 counter -5% and uPA surface inh 1%.
`O=C(CNS(=O)(=O)c1ccc(Br)s1)NCC1COc2ccccc2O1` (stereo unspecified) gave TRPV1 PAM 2, TRPV1 agonist 4, RORg inh -17%, VP16 counter 13µM* and uPA surface inh 25%.
`O=C(N/N=C/c1cccc([N+](=O)[O-])c1O)c1cccs1` gave TRPV1 PAM -6, TRPV1 agonist 3, RORg inh 1.1µM*, VP16 counter 0.79µM* and uPA surface inh -9%.
For O=C(N/N=C/c1ccc([N+](=O)[O-])o1)c1cc(-c2cccc(Br)c2)nc2ccccc12 the results were TRPV1 PAM -2, TRPV1 agonist -1, RORg inh 3.2µM*, VP16 counter inconclusive and uPA surface inh -17%.
For CCNC(=S)NNC(=O)c1cc(C2CC2)nc2ccccc12 the results were TRPV1 PAM -5, TRPV1 agonist 6, RORg inh 0.71µM* and VP16 counter inconclusive.
